In PubChem BioAssay (Tox21):
Where a structure was tested more than once in an assay, its records may differ in their call. Calls of active or inactive are those of the source. Unless noted, calls follow the shape of the dose curve; as a rule, active = well fitted curve in the direction sought with a large enough effect in the repeat runs; inconclusive = weak or mixed curves; inactive = no such curve, though single readings can be large; an effect the other way counts as inactive or inconclusive.

Columns and labels:
[1] = qHTS assay to identify small molecule antagonists of the thyroid receptor (TR) signaling pathway - cell viability counter screen (AID 743064); also: nearly all actives have a fitted effect of over 50% in size; also: potency is read from the fitted curve at half-maximal effect
How it was run: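 Fluorescence from CellTiter-Fluor, added after 23.5 h exposure at 37 °C, reported viability of GH3.TRE-Luc cells co-treated with compound and 1 nM T3. Measured in the same wells as the luciferase TR readout.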

[2] = qHTS assay to identify small molecule antagonists of the thyroid receptor (TR) signaling pathway (AID 743065); also: nearly all actives have a fitted effect of over 55% in size; also: potency is read from the fitted curve at half-maximal effect
How it was run: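 GH3.TRE-Luc rat pituitary cells (two TREs driving luciferase) were dosed with compound, then stimulated with 1 nM T3 (final) for 23.5 h at 37 C. ONE-Glo luminescence was the read-out, with CellTiter-Fluor fluorescence as the cytotoxicity counter-screen.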

[3] = target: Estrogen receptor (Homo sapiens) (UniProt P03372); experiment: qHTS assay to identify small molecule antagonists of the estrogen receptor alpha (ER-alpha) signaling pathway (AID 743069; active = well fitted curve in the direction sought with a large enough effect in the signal ratio in the repeat runs, not every such curve was filed as active; inconclusive = weak or mixed curves, or effect the other way; inactive = no such curve, though single readings can be large or run the other way; the % refers to the signal ratio)
Estrogen receptor (Homo sapiens), sequence (P03372 whole entry, looked up): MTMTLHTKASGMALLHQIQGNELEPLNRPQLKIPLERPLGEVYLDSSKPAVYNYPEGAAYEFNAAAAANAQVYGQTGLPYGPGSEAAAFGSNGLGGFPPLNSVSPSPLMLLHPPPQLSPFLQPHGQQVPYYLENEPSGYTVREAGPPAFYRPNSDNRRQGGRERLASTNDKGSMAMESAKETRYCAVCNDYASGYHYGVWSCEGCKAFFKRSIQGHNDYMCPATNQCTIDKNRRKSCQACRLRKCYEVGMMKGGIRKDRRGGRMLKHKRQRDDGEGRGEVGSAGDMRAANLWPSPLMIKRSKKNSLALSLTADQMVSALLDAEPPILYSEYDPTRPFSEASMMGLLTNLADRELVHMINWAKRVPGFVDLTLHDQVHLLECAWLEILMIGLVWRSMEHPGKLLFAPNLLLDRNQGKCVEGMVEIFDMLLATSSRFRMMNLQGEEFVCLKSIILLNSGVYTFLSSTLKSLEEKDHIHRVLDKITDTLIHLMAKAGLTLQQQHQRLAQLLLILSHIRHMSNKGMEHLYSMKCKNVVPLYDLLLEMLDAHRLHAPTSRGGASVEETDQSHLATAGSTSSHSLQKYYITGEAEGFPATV
How it was run: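 Reporter cells (ER-alpha-bla, HEK293 background) are conditioned overnight in stripped-serum medium (2% charcoal-stripped FBS). Compound and 17beta-estradiol exposure runs 18 hr at 37C, 5% CO2.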

[4] = target: Estrogen receptor (Homo sapiens) (UniProt P03372); experiment: qHTS assay to identify small molecule agonists of the estrogen receptor alpha (ER-alpha) signaling pathway (AID 743075; calls by dose curve;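 also: HEK293 GripTite cells with ER-alpha and UAS-driven beta-lactamase reporter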; also: potency is read from the fitted curve at half-maximal effect)
[5] = target: Estrogen receptor (Homo sapiens) (UniProt P03372); experiment: qHTS assay to identify small molecule agonists of the estrogen receptor alpha (ER-alpha) signaling pathway using the BG1 cell line (AID 743079); also: nearly all actives have a fitted effect of over 20% in size; also: potency is read from the fitted curve at half-maximal effect
[6] = qHTS assay to identify small molecule antagonists of the estrogen receptor alpha (ER-alpha) signaling pathway using the BG1 cell line (AID 743080; calls by dose curve;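 also: BG1 cells stimulated with 17beta-estradiol alongside compound; series mostly up to about 70 µM; nearly all actives have a fitted effect of over 25% in size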)
How it was run: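 Readout is ONE-Glo luminescence, taken 30 min at room temperature after reagent addition, preceded by a CellTiter-Fluor viability read; BG1-Luc-4E2 cells had received compound and 17beta-estradiol for 21.5 h at 37 C.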

[7] = target: Aromatase (Homo sapiens) (UniProt P11511); experiment: qHTS assay to identify aromatase inhibitors (AID 743083); also: nearly all actives have a fitted effect of over 55% in size; also: potency is read from the fitted curve at half-maximal effect
Aromatase (Homo sapiens), sequence (P11511 whole entry, looked up): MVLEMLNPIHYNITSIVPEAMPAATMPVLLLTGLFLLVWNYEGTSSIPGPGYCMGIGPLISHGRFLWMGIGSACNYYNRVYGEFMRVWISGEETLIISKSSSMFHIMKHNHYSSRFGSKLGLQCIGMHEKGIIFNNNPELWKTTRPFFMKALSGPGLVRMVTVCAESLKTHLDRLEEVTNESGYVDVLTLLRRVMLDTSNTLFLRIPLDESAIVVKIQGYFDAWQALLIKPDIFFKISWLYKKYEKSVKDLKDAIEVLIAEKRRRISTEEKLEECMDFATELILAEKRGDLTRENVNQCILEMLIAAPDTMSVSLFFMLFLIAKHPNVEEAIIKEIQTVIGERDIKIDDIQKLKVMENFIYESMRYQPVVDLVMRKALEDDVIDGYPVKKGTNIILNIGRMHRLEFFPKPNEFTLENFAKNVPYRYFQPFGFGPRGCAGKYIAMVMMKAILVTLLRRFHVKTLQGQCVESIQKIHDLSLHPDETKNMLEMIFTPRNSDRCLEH

[8] = qHTS assay to identify small molecule antagonists of the estrogen receptor alpha (ER-alpha) signaling pathway - cell viability counter screen (AID 743074; calls by dose curve;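 also: HEK293 cells carrying ER-alpha-UAS-bla reporter stimulated with 17beta-estradiol; nearly all actives have a fitted effect of over 45% in size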)
[9] = qHTS assay to identify small molecule antagonists of the estrogen receptor alpha (ER-alpha) signaling pathway using the BG1 cell line - cell viability counter screen (AID 743081);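 also: compound given together with 17beta-estradiol as the ER stimulus; nearly all actives have a fitted effect of over 45% in size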; also: potency is read from the fitted curve at half-maximal effect; as to activity change, negative = cytotoxicity: series mostly up to about 70 µM
[10] = system: thyroid hormone receptor (rat, GH3 cells); experiment: qHTS assay to identify small molecule agonists of the thyroid receptor (TR) signaling pathway (AID 743066; calls by dose curve)
% is scaled to controls: 0 for no effect and ±100 for the full control effect.

Oc1ccc(CCNCCCCCCNCCc2ccccc2)cc1O
inactive: Potency [3] | Potency [4] | Potency [5] | Potency [6] | Potency [7]
active: Potency [1] 29.8 µM | Potency [2] 26.6 µM

CC(C)(Cc1c[nH]c2ccccc12)NCC(O)COc1ccccc1C#N (centres undefined)
inactive: outcome [8] | Potency [9] | Potency [7]
active: Potency [1] 21.1 µM | Potency [2] 23.7 µM

CC1=CC(=C(c2ccc(N)cc2)c2ccc(N)cc2)C=CC1=N
inactive: activation [10] -3.23% [at 8.08 µM] | Potency [4] | activation [5] 1.34% [at 8.47 µM] | activity change, negative = inhibition [6] -25% [at 8.47 µM] | activity change, negative = cytotoxicity [9] -20.8% [at 8.47 µM]
active: Potency [1] 13.3 µM | Potency [2] 10.6 µM | Potency [9] 11.9 µM | Potency [7] 8.41 µM

C=C(C)C(=O)OCCCCCCCCCCOC(=O)C(=C)C
inactive: Potency [1] | Potency [2] | outcome [10] | outcome [8] | Potency [9] | Potency [7]

Nc1ccc(C(=O)Oc2ccccc2)c(O)c1
inactive: Potency [1] | outcome [10] | Potency [3] | outcome [8] | Potency [9] | Potency [7]
active: Potency [4] 13.4 µM [inconclusive] | Potency [5] 6.68 µM

Cc1nc(C)c(C)nc1C
inactive: Potency [1] | outcome [10] | Potency [3] | outcome [8] | Potency [4] | Potency [5] | Potency [6] | Potency [9] | Potency [7]

O=[N+]([O-])c1ccc(Cl)cc1Cl
inactive: Potency [1] | Potency [2] | outcome [10] | Potency [9] | Potency [7]

O=c1[nH][nH]c2ccccc12
inactive: Potency [1] | outcome [10] | Potency [3] | outcome [8] | Potency [4] | Potency [5] | Potency [6] | Potency [9] | Potency [7]

CC1(COc2ccc(CC3SC(=O)NC3=O)cc2)CCCCC1 (centres undefined)
inactive: Potency [4] | Potency [9]
active: Potency [1] 23.7 µM | Potency [2] 11.9 µM

CC(C)Oc1ccccc1O
inactive: Potency [1] | outcome [10] | Potency [3] | outcome [8] | Potency [4] | Potency [5] | Potency [6] | Potency [9] | Potency [7]

CC(C)(C(=O)O)c1ccc(C(O)CCCN2CCC(C(O)(c3ccccc3)c3ccccc3)CC2)cc1 (centres undefined)
inactive: Potency [1] | outcome [10] | Potency [3] | outcome [8] | Potency [4] | Potency [5]

C=CC(=O)NC(C)(C)C
inactive: Potency [1] | outcome [10] | Potency [3] | outcome [8] | Potency [4] | Potency [5] | Potency [6] | Potency [9] | Potency [7]

CCCCCCCCNC
inactive: Potency [1] | Potency [2] | outcome [10] | Potency [9] | Potency [7]

O=C(Cl)c1cc(Cl)cc(Cl)c1
inactive: Potency [1] | outcome [10] | Potency [3] | outcome [8] | Potency [4] | Potency [5] | Potency [6] | Potency [9] | Potency [7]

Cc1ccc(NC(=O)c2ccc(CN3CCN(C)CC3)cc2)cc1Nc1nccc(-c2cccnc2)n1
inactive: outcome [8] | Potency [4] | Potency [5]
active: Potency [1] 21.1 µM | Potency [2] 26.6 µM

NC(=O)c1ccccc1C(N)=O
inactive: Potency [1] | outcome [10] | Potency [3] | outcome [8] | Potency [4] | Potency [5] | Potency [9] | Potency [7]

FC1(F)C(F)(F)C(F)(F)C2(F)C(F)(C1(F)F)C(F)(F)C(F)(F)C1(F)C(F)(F)C(F)(F)C(F)(F)C(F)(F)C12F (centres undefined)
inactive: Potency [1] | Potency [2] | outcome [10] | outcome [8] | Potency [9] | Potency [7]

CCN(CCCCOC(=O)c1ccc(OC)c(OC)c1)C(C)Cc1ccc(OC)cc1 (centres undefined)
inactive: Potency [1] | outcome [10] | Potency [3] | outcome [8] | Potency [4] | Potency [5] | Potency [6] | Potency [9] | Potency [7]

CC(C)=CCC/C(C)=C/C=N/O
inactive: Potency [1] | outcome [10] | Potency [3] | outcome [8] | Potency [4] | Potency [5] | Potency [9] | Potency [7]

COC(=O)c1cc(Cl)ccc1[N+](=O)[O-]
inactive: Potency [1] | Potency [2] | Potency [3] | outcome [8] | Potency [4] | Potency [5] | Potency [6] | Potency [9] | Potency [7]

CC(=O)Nc1ccn(C2COC(COC(=O)c3ccccc3)O2)c(=O)n1 (centres undefined)
active: Potency [2] 16.8 µM
inactive: Potency [1] | outcome [10] | Potency [9]

C/C=C1\[C@H]2C=C(C)C[C@]1(N)c1ccc(=O)[nH]c1C2
inactive: Potency [1] | Potency [2] | outcome [8] | Potency [9] | Potency [7]

Cc1nc2sccn2c(=O)c1CCN1CCC(=C(c2ccc(F)cc2)c2ccc(F)cc2)CC1
inactive: Potency [3] | outcome [8] | Potency [4] | Potency [9] | Potency [7]
active: Potency [1] 29.8 µM | Potency [2] 26.6 µM

Cc1cccc(C)c1NC(=O)CN1CCCC1
inactive: Potency [1] | Potency [2] | outcome [10] | outcome [8] | Potency [9] | Potency [7]

CCc1ccc(C(=O)C(C)CN2CCCCC2)cc1 (centres undefined)
inactive: Potency [1] | outcome [10] | outcome [8] | Potency [9] | Potency [7]

Cc1cc(C)n(CO)n1
inactive: Potency [1] | Potency [3] | outcome [8] | Potency [4] | Potency [5] | Potency [6] | Potency [9] | Potency [7]

Clc1cc(Cl)c2c(c1)N=C1CCCCCN1C2
active: Potency [5] 23.7 µM
inactive: Potency [1] | outcome [10] | outcome [8] | Potency [4] | Potency [9] | Potency [7]

O=C(Nc1ccc2c(c1)Cc1ccccc1-2)C(F)(F)F
inactive: Potency [1] | outcome [10] | outcome [8] | Potency [9] | Potency [7]

C(/C=C/C=C/Nc1ccccc1)=Nc1ccccc1
inactive: Potency [1] | Potency [3] | outcome [8] | Potency [4] | Potency [5] | Potency [9] | Potency [7]

O=C(O)COCC(=O)O
inactive: Potency [1] | outcome [10] | Potency [9] | Potency [7]

CO[C@@H]1[C@@H](O[C@@H]2O[C@H](C)[C@@H](O[C@H]3C[C@@](C)(O)[C@@H](O)[C@H](C)O3)[C@H](N(C)C)[C@H]2O)[C@@H](CC=O)C[C@@H](C)[C@@H](O[C@@H]2CC[C@H](N(C)C)[C@@H](C)O2)/C=C/C=C/C[C@@H](C)OC(=O)C[C@H]1OC(C)=O
active: Potency [1] 26.6 µM
inactive: Potency [3] | Potency [4] | Potency [5] | Potency [7]

Cc1cc(C)c(C)c(O)c1
inactive: Potency [1] | outcome [10] | outcome [8] | Potency [4] | Potency [5] | Potency [6] | Potency [9] | Potency [7]

O=S(=O)(O)c1cc(Cl)c(Cl)cc1Cl
inactive: Potency [1] | Potency [3] | outcome [8] | Potency [4] | Potency [5] | Potency [6] | Potency [9] | Potency [7]
